This is an account of results in PubChem BioAssay AID2842 (Southern Research Institute, 2010).

Screen size: about 24,000 compounds; about 1,200 (5%) were called active. About 2% were inconclusive and are not listed. No rule for the calls is given here. The list is a sample of the results.

This experiment in a line: Mycobacterium tuberculosis H37Rv growth inhibition, putative kinase inhibitor library, confirmatory dose response (AID 2842).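 As to inhibition: bacteria incubated one week before Alamar blue readout; 0% = bacteria only wells and 100% = bacteria with high antibiotic.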 Particulars: M. tuberculosis H37Rv growth inhibition; CC50: measured here: Vero cell cytotoxicity; inhibition: stronger effect = higher value.
For `CC(=O)Nc1ccc(NC(=O)CSc2ccc(-c3ccc(Cl)cc3)nn2)cc1`, the inhibition is 0% (inactive).
On to `O=C(COc1ccccc1F)NC1CC(=O)N(c2ccc(Cl)cc2)C1` (centres undefined), for which the inhibition is 7.9% (inactive).
`CCOc1cccc2c1OC(c1cccnc1)N1N=C(c3cccc(O)c3)CC21` (centres undefined): the inhibition was -10.5% (inactive).
With `O=C(CC1Nc2cccc3cccc(c23)NC1=O)Nc1ccc(F)cc1` (centres undefined), the inhibition was 27.5% (inactive).
In the case of `COc1ccc2nc(NC(=O)c3cc(-c4ccccc4)nc4ccccc34)sc2c1`, the CC50 is more than 40 µg/mL and the inhibition was 95.1% (inactive).
Regarding `COc1cccc(C(=O)COC(=O)c2cc3cc(Br)cc(OC)c3oc2=O)c1`, the inhibition was -0.935% (inactive).
Consider `CCOC(=O)c1nn(-c2ccc(C)cc2)c(=O)cc1NCc1ccncc1`, for which the inhibition is -9.72% (inactive).
As for `COc1ccc(/C=C2\SC(=S)N(CCC(=O)Nc3nccs3)C2=O)cc1OC`, the inhibition was -4.88% (inactive).
In the case of `COc1ccccc1N1C(=O)N(c2cccc([N+](=O)[O-])c2)C2CS(=O)(=O)CC21` (centres undefined), the inhibition is -5.59% (inactive).
In the case of `CCS(=O)(=O)c1ccccc1C(=O)Nc1sc2c(c1C(N)=O)CCC(C)C2` (centres undefined), the inhibition was -17.6% (inactive).
As to `O=C(Nc1ccc(F)cc1)c1cn(Cc2ccccc2)cc2c(=O)n(-c3ccccc3)nc1-2`, the inhibition is -8.1% (inactive).
For `O=C(CCCc1ccccc1)Nc1c(C(=O)Nc2ccc3c(c2)OCO3)oc2ccccc12`, the inhibition is -0.74% (inactive).
On to `Fc1ccc2nc(Nc3nnc(-c4cccs4)o3)sc2c1`, for which the inhibition was 36% (inactive).
Regarding `COc1cccc(-c2nc(C(N)=O)c3[nH]c(=O)n(-c4ccccc4F)c3n2)c1`, the inhibition is -10.4% (inactive).
Consider `Cc1ccc(NC(=O)c2oc3ccccc3c2NC(=O)c2ccc([N+](=O)[O-])cc2)cc1`, for which the inhibition was 3.31% (inactive).
Consider `COc1ccc2cc(CCNC(=O)c3ccccc3OC)c(=O)[nH]c2c1`, for which the inhibition was 5.57% (inactive).
As for `Cc1c(C(=O)O)c2cc(O)ccc2n1C`, the inhibition was 12.9% (inactive).
For the compound `O=C(CN1C(=O)CCC1=O)Nc1nc(-c2ccc(Cl)c(Cl)c2)cs1`, the inhibition is 0.41% (inactive).
With `COc1ccc(Cl)cc1NC(=O)CSc1nnc(CCC(=O)O)c(=O)n1N`, the inhibition is -10.7% (inactive).
Same read-out and setting: with `O=C(Nc1nc2c(s1)CCCC2)c1coc2ccccc2c1=O` the figure was -2.85% (inactive).
On the same count and under the same terms, the figure for `O=C(NCc1ccc2[nH]c3c(c2c1)CCCC3)Nc1ccccc1` is 62.6% (inactive).
`COc1ccc(Nc2ncnc(N)c2[N+](=O)[O-])c(OC)c1`: the inhibition is 0.53% (inactive).
In the case of `Cc1ccc(-c2csc(Nc3ccc(O)c(C(=O)O)c3)n2)cc1`, the inhibition is -6.04% (inactive).
